# GAA glycogen: GAA glycogen-cleavage inhibition or activation | P10253 | recombinant GAA, glycogen substrate, Amplex Red glucose oxidase fluorescence | Potency, µM (titrated, usually from 76.4 µM), inactives show at the highest dose activity change, negative = inhibition, hits mostly inhibitors | actives 0.38% (n = 300,000) | AID 2100;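 also: potency is read from the fitted curve at half-maximal effect; 0% = full enzyme reaction and -100% = no-enzyme basal signal; the screen sought inhibitors and activators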
#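 Recombinant human enzyme (4 nM); glycogen substrate; 37 C, 40 min, pH 5.0. Readout: coupled glucose oxidase/Amplex Red fluorescence.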
# GAA spleen mod: inhibitors or activators of human alpha-glucosidase in spleen homogenate | P10253 | AID 2112 | human spleen homogenate, 4-MU-alpha-glucoside fluorescence | Potency, µM (series often up to 79.9 µM), inactives show at the top dose activity change, negative = inhibition, usual class: inhibitors | actives 0.006% (n = 240,000);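 also: potency is read from the fitted curve at half-maximal effect; 0% = enzyme with vehicle and -100% = no enzyme basal signal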
#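 Human spleen homogenate (1 ug) incubated with compounds and 1 mM 4-methylumbelliferyl-alpha-D-glucopyranoside in pH 5.0 citrate/phosphate buffer, 37 C, 40 min. Stopped at pH 10; 4-MU fluorescence (Ex 365/Em 440 nm); AC50 by Hill fit.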
# Menin MLL FP TR: menin-MLL binding inhibition, Texas Red mutant peptide; O00255; Menin + Texas Red MLL mutant peptide, fluorescence polarization; Potency, µM (doses to about 61.6 µM), for the others: top-dose FP activity change, negative = inhibition, hits mostly inhibitors; actives 0.23% (n = 270,000); AID 1768; active = well fitted inhibition curve with a large enough effect in the polarisation, with a control signal flat, not every such curve was filed as active; inconclusive = small, poorly fitted or top-dose-only effect, or effect the other way, or a change in a side signal; inactive = no such curve, though single readings can be large or run the other way; the % refers to the polarisation; also: potency is read from the fitted curve at half-maximal effect; % of control where 0% means no effect
# Menin MLL FP FL: menin-MLL binding inhibition, fluorescein peptide; Fluorescence polarization, fluorescein-MLL peptide displacement from menin; FP activity change, % at 61.4 µM; 290,000 tested, under 10 active; AID 1766; active = well fitted curve in the direction sought with a large enough effect in the polarisation, not every such curve was filed as active; inconclusive = small, poorly fitted or top-dose-only effect, or effect the other way, or a change in a side signal; inactive = no such curve, though single readings can be large or run the other way; the % refers to the polarisation; also: % of control where 0% means no effect
# GAA inhib: blocks human lysosomal alpha-glucosidase | P10253 | purified human GAA, 4-MU-alpha-glucoside fluorescence | Potency, µM (doses to about 76.9 µM), for inactives: top-dose activity change, negative = inhibition, most hits filed as inhibitors | actives 0.005% (n = 200,000);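 also: potency is read from the fitted curve at half-maximal effect; plate controls were uninhibited enzyme wells for no effect and no-enzyme background for full effect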
#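 Fluorogenic assay: 4 nM human alpha-glucosidase with 400 uM 4-methylumbelliferyl-alpha-D-pyranoside in 50 mM citrate/phosphate, 0.005% Tween-20, pH 5.0, 20 min at room temperature. Compounds tested up to 77 uM; AC50 from Hill fits.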
# CXXC DNA block: MLL CXXC-DNA interaction inhibition. Q03164. MLL-CXXC / FITC-HOXA9 DNA fluorescence polarization. Potency, µM (top dose mostly 115 µM), for inactives: top-dose activity change, negative = inhibition, actives largely listed as inhibitors. actives 0.037% (n = 290,000). AID 2662; active = well fitted inhibition curve with a large enough effect in the polarisation, with a control signal flat, not every such curve was filed as active; inconclusive = small, poorly fitted or top-dose-only effect, or effect the other way, or a change in a side signal; inactive = no such curve, though single readings can be large or run the other way; the % refers to the polarisation; also: potency is read from the fitted curve at half-maximal effect
# Target sequence (Q03164 whole entry, looked up): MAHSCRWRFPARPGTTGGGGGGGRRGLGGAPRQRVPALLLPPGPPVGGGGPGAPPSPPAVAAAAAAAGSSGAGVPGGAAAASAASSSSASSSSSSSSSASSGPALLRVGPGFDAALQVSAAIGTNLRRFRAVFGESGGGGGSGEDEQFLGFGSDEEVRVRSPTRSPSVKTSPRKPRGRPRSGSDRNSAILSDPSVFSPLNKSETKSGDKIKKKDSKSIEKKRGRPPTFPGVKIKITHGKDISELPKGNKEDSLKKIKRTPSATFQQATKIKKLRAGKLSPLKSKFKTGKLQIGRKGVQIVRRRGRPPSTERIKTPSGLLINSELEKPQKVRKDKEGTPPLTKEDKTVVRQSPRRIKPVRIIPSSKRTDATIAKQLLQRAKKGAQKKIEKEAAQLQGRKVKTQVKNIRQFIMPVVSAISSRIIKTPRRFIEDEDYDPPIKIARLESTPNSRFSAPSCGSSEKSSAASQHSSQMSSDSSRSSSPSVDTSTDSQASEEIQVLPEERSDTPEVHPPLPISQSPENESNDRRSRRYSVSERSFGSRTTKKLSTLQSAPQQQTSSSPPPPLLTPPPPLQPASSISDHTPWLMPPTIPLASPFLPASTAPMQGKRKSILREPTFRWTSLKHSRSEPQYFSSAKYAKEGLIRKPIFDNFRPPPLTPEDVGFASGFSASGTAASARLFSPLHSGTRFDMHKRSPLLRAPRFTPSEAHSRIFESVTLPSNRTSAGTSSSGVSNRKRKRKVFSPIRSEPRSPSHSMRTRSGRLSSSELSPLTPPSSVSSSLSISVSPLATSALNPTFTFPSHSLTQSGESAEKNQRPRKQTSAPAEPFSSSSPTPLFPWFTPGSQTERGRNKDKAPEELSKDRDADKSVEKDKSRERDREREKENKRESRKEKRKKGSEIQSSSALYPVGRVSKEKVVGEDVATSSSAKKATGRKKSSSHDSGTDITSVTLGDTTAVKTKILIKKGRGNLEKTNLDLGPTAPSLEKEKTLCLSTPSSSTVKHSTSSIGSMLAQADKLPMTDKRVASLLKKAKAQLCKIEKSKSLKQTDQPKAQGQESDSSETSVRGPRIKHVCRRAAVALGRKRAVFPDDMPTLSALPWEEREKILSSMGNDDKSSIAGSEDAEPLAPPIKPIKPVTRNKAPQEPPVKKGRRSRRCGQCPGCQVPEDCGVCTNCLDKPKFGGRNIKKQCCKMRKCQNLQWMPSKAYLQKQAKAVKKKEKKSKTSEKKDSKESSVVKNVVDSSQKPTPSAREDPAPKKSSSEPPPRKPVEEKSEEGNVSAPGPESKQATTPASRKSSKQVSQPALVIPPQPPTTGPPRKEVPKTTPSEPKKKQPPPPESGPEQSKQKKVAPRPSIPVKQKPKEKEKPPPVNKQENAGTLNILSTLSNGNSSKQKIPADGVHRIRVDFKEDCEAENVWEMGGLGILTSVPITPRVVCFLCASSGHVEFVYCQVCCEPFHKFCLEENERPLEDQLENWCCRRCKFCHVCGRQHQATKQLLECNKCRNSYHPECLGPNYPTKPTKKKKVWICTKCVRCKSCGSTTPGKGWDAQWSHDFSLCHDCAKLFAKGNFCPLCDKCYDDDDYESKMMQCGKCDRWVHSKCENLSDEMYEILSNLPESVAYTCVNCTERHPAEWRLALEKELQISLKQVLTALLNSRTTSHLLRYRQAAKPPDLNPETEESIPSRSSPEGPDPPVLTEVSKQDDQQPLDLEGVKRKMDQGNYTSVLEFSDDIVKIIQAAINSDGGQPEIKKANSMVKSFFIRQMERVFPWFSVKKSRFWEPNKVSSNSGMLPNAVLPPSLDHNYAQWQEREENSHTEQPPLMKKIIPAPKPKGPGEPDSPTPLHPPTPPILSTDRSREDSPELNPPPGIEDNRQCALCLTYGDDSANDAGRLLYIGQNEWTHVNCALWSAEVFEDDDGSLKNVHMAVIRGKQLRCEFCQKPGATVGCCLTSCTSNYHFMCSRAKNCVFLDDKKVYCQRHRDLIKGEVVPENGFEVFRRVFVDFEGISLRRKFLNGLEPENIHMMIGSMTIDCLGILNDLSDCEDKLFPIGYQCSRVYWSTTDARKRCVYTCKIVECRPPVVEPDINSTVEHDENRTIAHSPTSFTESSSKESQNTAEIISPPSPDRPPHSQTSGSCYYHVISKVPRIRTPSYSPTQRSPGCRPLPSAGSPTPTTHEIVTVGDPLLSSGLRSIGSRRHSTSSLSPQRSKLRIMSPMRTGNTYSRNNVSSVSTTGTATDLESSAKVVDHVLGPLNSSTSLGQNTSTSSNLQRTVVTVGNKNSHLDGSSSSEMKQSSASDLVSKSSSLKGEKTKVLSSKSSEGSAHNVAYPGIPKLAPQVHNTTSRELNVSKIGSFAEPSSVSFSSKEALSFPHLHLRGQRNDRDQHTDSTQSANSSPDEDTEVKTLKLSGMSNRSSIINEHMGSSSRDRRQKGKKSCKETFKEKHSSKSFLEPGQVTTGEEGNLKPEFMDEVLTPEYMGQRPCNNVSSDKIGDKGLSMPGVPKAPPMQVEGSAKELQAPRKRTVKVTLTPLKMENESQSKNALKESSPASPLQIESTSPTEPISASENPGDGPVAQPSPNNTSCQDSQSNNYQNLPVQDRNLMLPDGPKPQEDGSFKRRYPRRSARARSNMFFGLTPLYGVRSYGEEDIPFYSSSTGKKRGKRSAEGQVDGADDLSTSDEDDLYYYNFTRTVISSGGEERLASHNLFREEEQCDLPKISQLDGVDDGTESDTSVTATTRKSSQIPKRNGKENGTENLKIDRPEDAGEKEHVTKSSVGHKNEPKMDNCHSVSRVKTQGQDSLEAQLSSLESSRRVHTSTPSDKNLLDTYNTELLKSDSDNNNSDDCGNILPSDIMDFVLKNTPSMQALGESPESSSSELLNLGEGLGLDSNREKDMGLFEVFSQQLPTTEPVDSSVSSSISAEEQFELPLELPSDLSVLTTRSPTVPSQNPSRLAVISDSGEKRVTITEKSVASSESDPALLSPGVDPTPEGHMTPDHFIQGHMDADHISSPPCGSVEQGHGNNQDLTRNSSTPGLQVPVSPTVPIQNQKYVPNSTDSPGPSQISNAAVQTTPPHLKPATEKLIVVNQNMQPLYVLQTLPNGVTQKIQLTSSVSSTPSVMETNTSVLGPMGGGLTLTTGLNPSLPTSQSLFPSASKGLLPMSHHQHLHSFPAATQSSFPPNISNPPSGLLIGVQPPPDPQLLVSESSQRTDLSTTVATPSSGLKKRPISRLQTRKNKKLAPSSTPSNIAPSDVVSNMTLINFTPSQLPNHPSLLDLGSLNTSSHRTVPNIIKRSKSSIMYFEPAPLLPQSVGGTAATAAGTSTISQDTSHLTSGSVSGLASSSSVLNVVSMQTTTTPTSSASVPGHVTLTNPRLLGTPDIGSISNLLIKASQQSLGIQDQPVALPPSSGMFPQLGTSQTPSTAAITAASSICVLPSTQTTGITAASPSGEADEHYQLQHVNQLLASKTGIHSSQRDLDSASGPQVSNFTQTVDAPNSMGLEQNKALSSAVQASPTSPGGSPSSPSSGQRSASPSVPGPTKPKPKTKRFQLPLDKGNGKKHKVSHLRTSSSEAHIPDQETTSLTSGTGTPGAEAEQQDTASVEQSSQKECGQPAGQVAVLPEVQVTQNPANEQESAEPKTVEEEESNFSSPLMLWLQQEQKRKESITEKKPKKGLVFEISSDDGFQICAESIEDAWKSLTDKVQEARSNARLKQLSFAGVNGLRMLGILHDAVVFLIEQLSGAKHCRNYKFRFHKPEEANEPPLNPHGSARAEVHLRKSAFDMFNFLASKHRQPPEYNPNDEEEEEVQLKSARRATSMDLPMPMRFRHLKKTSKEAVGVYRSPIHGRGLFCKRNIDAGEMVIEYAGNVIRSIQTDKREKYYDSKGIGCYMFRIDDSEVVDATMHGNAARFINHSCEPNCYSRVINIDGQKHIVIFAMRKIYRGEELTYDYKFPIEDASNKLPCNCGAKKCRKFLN
#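 Purified MLL-CXXC (added from a 7 uM solution) was preincubated 5 min at ambient with pinned compounds in 50 mM Tris-HCl pH 7.5, 50 mM NaCl, 1 mM DTT, 0.05% BSA. Fluorescein-labeled HOX-A9 DNA (50 nM solution) followed, 30 min, then polarization read.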
# MLL CXXC Fl: MLL CXXC-DNA interaction inhibition, fluorescein FP; Potency, µM (series often up to 345 µM), for inactives: top-dose activity change, negative = inhibition, hits mostly inhibitors; AID 624160; shares compounds with CXXC DNA block; actives 70% (n = 200); MLL CXXC-DNA binding, fluorescein FP; also: potency is read from the fitted curve at half-maximal effect; nearly all actives have a fitted effect of over 80% in size
# MLL CXXC TxRed: MLL CXXC-DNA interaction inhibition, Texas Red FP. shares compounds with CXXC DNA block. MLL CXXC-DNA binding, Texas Red fluorescence polarization. Potency, µM (top dose mostly 345 µM), for the others: at the highest dose activity change, negative = inhibition, hits mostly inhibitors. actives 40% (n = 200). AID 624161; also: potency is read from the fitted curve at half-maximal effect; % is scaled to controls: 0 for no effect and ±100 for the full control effect; nearly all actives have a fitted effect of over 75% in size
# MLL CXXC TRF: inhibitors of human MLL CXXC domain-DNA interaction, HTRF format; actives 30% (n = 210); Potency, µM (titrated, usually from 172 µM), inactives show top-dose activity change, negative = inhibition, actives largely listed as inhibitors; MLL CXXC-DNA binding, HTRF, biochemical; shares compounds with CXXC DNA block; also: % is scaled to controls: 0 for no effect and ±100 for the full control effect; nearly all actives have a fitted effect of over 80% in size
# * marks the source's active call; other numbers are inactive results; ? = inconclusive; · = no result given; [ ] = remark or other dose. Sampled rows, rich in hits. Any-hit rate of the full collection: about 0.45%. Unless noted, calls follow the shape of the dose curve; as a rule, active = well fitted curve in the direction sought with a large enough effect; inconclusive = small, poorly fitted or top-dose-only effect, or another doubt; inactive = no such curve, though single readings can be large; an effect the other way counts as inactive or inconclusive.
SMILES,GAA glycogen,GAA spleen mod,Menin MLL FP TR,Menin MLL FP FL,GAA inhib,CXXC DNA block,MLL CXXC Fl,MLL CXXC TxRed,MLL CXXC TRF
C=CCN1c2ccccc2[C@]23C[C@@H](C(=O)OC)N(S(=O)(=O)c4ccc(C)cc4)C2=NC(C(=O)OC)=C(C(=O)OC)[C@H]13,·,7.4%[17.4 µM],-15.0%[11.7 µM],1.4[11.7 µM],·,·,·,·,·
CCn1c(=O)c2ccccc2n(Cc2ccc([N+](=O)[O-])cc2)c1=O,-2.1%,·,21.8%,-3.0,·,?,?,?,22.1%
O=c1[nH]c(-[n+]2ccccc2)c(/C=N/NC([S-])=Nc2ccccc2)s1,-14.4%,4.0%,·,?,-6.1%,35.5µM*,?,?,30.5%
COc1cccc(CNCCO)c1OCc1ccc(Cl)cc1,-2.1%,2.7%,-3.9%,-1.9,-5.2%,1.6%,·,·,·
Nc1cc(C(=O)O)c(N)c2c1C(=O)c1ccccc1C2=O,-3.9%,0.1%,·,?,·,31.6µM*,113µM*,40µM*,149.7%
CCn1c(CSc2n[nH]c(N)n2)nc2cc(C(=O)O)ccc21,-7.2%,-0.7%,?,-26.0,4.3%,35.5µM*,113µM*,113µM*,6.5%
COc1ccc(S(=O)(=O)c2cnc3ccc(Cl)cc3c2N2CCCCC2C)cc1 (stereo not given),-12.6%[76.3 µM],·,·,·,·,·,·,·,·
CC(=O)Oc1ccc2c(c1)Oc1cc(OC(C)=O)ccc1C21OC(=O)c2ccccc21,-5.2%,-0.4%,?,?,-13.9%,?,0.0225µM*,34.1%,3.0%
Cc1cc(N)c2cc(NC(=O)Nc3ccc4nc(C)cc(N)c4c3)ccc2n1,·,·,15.8µM*,-29.9,·,·,8.95µM*,?,9.68µM*
CCn1c(CSc2nnc3ccccn23)nc2cc(C(=O)O)ccc21,-9.4%,4.2%,?,?,-4.2%,?,·,·,·
Cc1ccc(S(=O)(=O)Nc2nc(C)c(NC(=O)Nc3ccc(Cl)cc3Cl)s2)cc1,?,-4.4%,?,8.1,-7.9%,-7.7%,·,·,·
Nc1ccc2cc3ccc(N)cc3nc2c1,·,·,-14.8%,?,·,?,1.13µM*,35.6µM*,?
CCn1c(=O)c2ccccc2n(Cc2cccc(C)c2)c1=O,14.7%[76.3 µM],·,5.7%,0.9,·,-7.5%,·,·,·
CCN1CCN(c2nc3c(C)cccn3c(=O)c2/C=C(\C#N)C(=O)NCCOC)CC1,-3.6%,·,-1.7%,-5.4,·,31.6µM*,8.4%,5.1%,41.7%
COC(=O)c1cc(S(=O)(=O)NCC2CCN(CCc3cccs3)CC2)cn1C,·,·,·,·,·,14.3%,·,·,·
N#C/C(=N/Nc1ccc(OC(F)(F)F)cc1)C(N)=S,?,-4.4%,·,1.9,-17.6%,-3.4%,·,·,·
COc1cc(NS(=O)(=O)c2ccc(-c3ccc(=O)[nH]n3)o2)cc(OC)c1OC,·,·,2.2%,0.0,·,-5.2%,·,·,·
OC(Cn1cncn1)(c1ccc(F)cc1)c1ccc(Cl)cc1 (stereo not given),-11.7%,·,-5.7%,1.3,·,89.1µM*,?,-18.5%,-0.6%
COc1cc(NC(=O)CSc2cc(=O)n(C)c3ccccc23)cc(OC)c1OC,17.4%[76.3 µM],·,·,·,·,·,·,·,·
O=C1C(=Cc2cccs2)C(=O)c2ccccc21,8.2%,-2.5%,10.4%,-4.4,3.0%,?,22.5µM*,?,15.0%
O=C(O)c1ccccc1-c1c2cc(Br)c(=O)c(Br)c-2oc2c(Br)c(O)c(Br)cc12,·,5.9%,?,?,·,?,0.633µM*,5.03µM*,-61.7%
CCCCC1(C)OC(=O)C(=Cc2ccc(-c3ccc(Cl)c(C(=O)O)c3)o2)C(=O)O1 (stereo not given),3.0%,4.8%,·,19.6,·,39.8µM*,22.5µM*,44.8µM*,48.5µM*
CCCCCCC(=O)N(O)C1CC(=O)N(c2ccc(Br)cc2)C1=O (stereo not given),4.5%,-7.1%,?,4.8,12.0%,15.5%,·,·,·
O=C(CSC1=NS(=O)(=O)c2ccccc21)Nc1ccccc1,7.9%,0.6%,-0.8%,0.7,0.3%,31.6µM*,-1.7%,113µM*,24.3µM*
CCN(CC)c1ccc(N=Cc2ccc([N+](=O)[O-])o2)cc1,-0.4%,9.1%,?,20.0,0.0%,-6.7%,·,·,·

# Screens as filed in PubChem BioAssay.
